# From PubChem
# An excerpt weighted towards active compounds, which were near 2.8% of everything screened.
# KDM5B inh: KDM5B demethylase inhibition | Q9UGL1 | KDM5B demethylase, FDH-coupled NADH fluorescence (FDH is formaldehyde dehydrogenase) | Potency, µM (series often up to 57.7 µM), hits mostly inhibitors | hit rate 2.6% among 220,000 | AID 1347165; also: potency is read from the fitted curve at half-maximal effect; 0% is about no effect; nearly all actives have a fitted effect of over 70% in size
#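 Inhibition is measured as reduced NADH fluorescence generation from FDH coupling to formaldehyde release. Truncated KDM5BΔAP at 200 nM final acts on H3K4me3 peptide (12.5 µM in substrate mix) in pH 7.5 HEPES buffer with Tween-20, 30 min, room temperature.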
# HEK293 viab: cell viability loss counter-screen | HEK-293-SNCA-luc viability, GF-AFC fluorescence, 24 h | Potency, µM (doses to about 57.1 µM), inactives show at the top dose activity change, negative = cytotoxicity, most hits filed as cytotoxic | hit rate 0.12% among 150,000 | AID 1671193;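 also: potency is read from the fitted curve at half-maximal effect; 0% = DMSO-treated cells and -100% = medium-only wells without cells; nearly all actives have a fitted effect of over 30% in size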
#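 HEK-293-SNCA-luc cells (1500/well) plated 24 h, then exposed 24 h to a dilution series; GF-AFC added 30 min at 37C, fluorescence 405/540 nm; normalised to medium-only and DMSO wells, Hill fit.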
# IP6K1 inh: IP6K1 kinase inhibition | AID 1645851 | hit rate 0.81% among 140,000 | Q92551 | activity change, % (series mostly up to about 58 µM) | IP6K1 kinase, ADP-Glo luminescence, 2 h; active compounds read low; in the data active = activity change below about -25%; also: % is scaled to controls: 0 for no effect and ±100 for the full control effect
#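 ADP-Glo luminescence measures ADP made by human IP6K1 during a 2 h RT reaction with ATP/IP6 (mix at 1.3 mM/130 uM); top library doses 57.5 and 19.1 uM final.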
# SNCA expr inh: reduces expression of the alpha-synuclein gene | hit rate 0.17% among 140,000 | HEK-293 SNCA-luciferase knock-in, luminescence, 24 h | Potency, µM (top dose mostly 57.2 µM), without a hit: at the highest dose activity change, negative = inhibition, most hits filed as inhibitors;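 also: potency is read from the fitted curve at half-maximal effect; plate controls were DMSO cells for no effect and cell-free wells for full effect; nearly all actives have a fitted effect of over 45% in size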
# * = called active by the depositor; i = inactive; ? = inconclusive; / = not tested or not shown; [ ] = dose if it differs, or a comment. Unless noted, calls follow the shape of the dose curve; as a rule, active = well fitted curve in the direction sought with a large enough effect; inconclusive = small, poorly fitted or top-dose-only effect, or another doubt; inactive = no such curve, though single readings can be large; an effect the other way counts as inactive or inconclusive.
SMILES,KDM5B inh,HEK293 viab,IP6K1 inh,SNCA expr inh
CNC(=O)c1cc(-c2ccccc2O)cc2c1OCCN2Cc1cccnc1,32µM*,-13%[87.6 µM],3,26%[87.6 µM]
Cc1ccccc1-c1cccc(CCOc2cnc3c(ccn3CC(=O)O)c2)c1,40µM*,5%[87.6 µM],-16,-8%[87.6 µM]
C#CCNC(=O)[C@@H]1Cc2cn(Cc3cc(C)on3)c3cccc(c23)[C@H](CC(C)C)N1,32µM*,-1%[87.6 µM],-13,16%[87.6 µM]
COc1ccc2c(c1)C(C[C@H]1CN(C(=O)C(C)(C)C)CC[C@H]1CC(=O)O)=NCC2,35µM*,4%[87.6 µM],11,-35%[87.6 µM]
Cc1noc(C)c1Cn1cc2c3c(cccc31)[C@H](CC(C)C)N[C@H](C(=O)NCC1CC1)C2,32µM*,-3%[87.6 µM],-10,-16%[87.6 µM]
CC(C)N(Cc1ccccc1)C(=O)COC(=O)c1nn(-c2ccccc2)c(=O)c2ccccc12,i,/,/,/
c1cc2nc(C3CCCCN3)[nH]c2cn1 (stereo unspecified),?,15%[87.6 µM],15,-19%[87.6 µM]
COc1ccc(NC(=O)CCS(=O)(=O)c2nc(-c3cccs3)cc(C(F)(F)F)n2)cc1,i,?,1,35µM*
CCNc1ncc(C(=O)N[C@H](C2CCNCC2)C2CC(O)C2)cn1 (stereo partly specified),28µM*,-3%,7,-2%
Cc1nc(N2CCC(NC(=O)c3cccc4[nH]ccc34)CC2)cc(C(F)(F)F)n1,28µM*,-15%,-15,-9%
CCCc1noc(-c2cccn3c(CNC(=O)Cc4cccc(OC)c4)nnc23)n1,i,-5%,0,1%
CCc1nc2nccc(-c3cccc(OC)c3)n2n1,25µM*,1%,-1,0%
CN1CCN(c2cc(=O)c3ccnc(NCc4ccccc4)c3o2)CC1,40µM*,-2%[87.6 µM],-15,25%[87.6 µM]
OCC1CN(c2ncccn2)CC12CCN(Cc1c[nH]c3ccccc13)CC2 (stereo unspecified),?,2%,18,13%
CN(c1ccccc1)c1cc(=O)c2ccnc(Nc3cccnc3)c2o1,?,-3%[87.6 µM],-10,35%[87.6 µM]
N#Cc1ccc(NC(=O)CCSc2ccc(Cl)cc2)cc1,i,/,/,/
COc1ccccc1C(=O)N[C@H]1[C@H](O)[C@H](O)C[C@@H]1c1ccc(N2CCOCC2)nc1,?,-6%[87.6 µM],-4,45%[87.6 µM]
Cc1ccccc1CC(=O)N1CCCn2cc(-c3cccc(C#N)c3)nc21,22µM*,-11%,-10,12%
CC1=C[C@@H](CN(C)CCO)[C@H](C(C)C)C[C@H]1Cc1nnc(-c2ccccc2F)o1,i,?,-6,-4%[87.6 µM]
COc1nccnc1NC1CCN(C(=O)COc2ccc(C)cc2)CC1,28µM*,-5%,2,-16%
COc1cc(-c2ccnc3nc(CC(C)C)nn23)cc(OC)c1OC,18µM*,0%,-3,7%
CC(C)C[C@@H]1N[C@H](C(=O)NCCN(C)C)Cc2cn(CC3CC3)c3cccc1c23,28µM*,?,12,-43%[87.6 µM]
Cc1ccc(-c2ccc3nnc(CNC(=O)c4nccc5ccccc45)n3n2)cc1,32µM*,-9%,-7,17%
Cc1ccccc1-c1cnc2[nH]cc(CC(=O)Nc3ccccn3)c2c1,?,-17%[87.6 µM],-22,-15%[87.6 µM]
COC(=O)c1ccccc1S(=O)(=O)N1CCC(C(=O)NCc2ccccn2)CC1,i,/,/,/
SMILES,KDM5B inh,HEK293 viab,IP6K1 inh,SNCA expr inh
CCC(C)CC(=O)OC1C(=O)C(CO)=CC(O)C1C(C)C (stereo unspecified),/,19µM*,-8,/
O=C(CCl)Nc1cccc(NC2=NS(=O)(=O)c3ccccc32)c1,/,30µM*,4,/
Cc1cn2nc(C(=O)NC3CCCCCC3)cc2c(N2CCSCC2)n1,?,-1%,-6,-25%
CCC(=O)N1N=C(c2cccs2)CC1c1ccc2nccnc2c1 (stereo unspecified),i,/,/,/
CC#CCn1cc2c3c(cccc31)[C@H](CC(C)C)N[C@H](C(=O)N1CCN(CCOC)CC1)C2,28µM*,-22%,0,15%
CCCN(Cc1nnc(-c2ccccc2Cl)o1)C(=O)c1cccc(S(=O)(=O)N(CC)CC)c1,i,/,/,/
COCC(=O)N1CCN2C(=O)c3cc(-c4ccc5c(c4)OCO5)ccc3NC(=O)[C@H]2C1,?,2%[87.6 µM],-4,22%[87.6 µM]
COc1ccc(C(=O)N[C@H]2C[C@H]3C(=O)Nc4ccc(-c5cccs5)cc4C(=O)N3C2)cc1,35µM*,?,-1,-28%
O=C(Oc1cccc2cccnc12)c1ccccc1,/,31%[23.9 µM],32,-3%[25.6 µM]
COC(=O)c1ccc(CNC(=O)C(Sc2ccccc2)c2ccccc2)cc1 (stereo unspecified),i,/,/,/
CN(C)C[C@@H]1CN(c2ncccn2)C[C@H]1NC(=O)c1cnco1,32µM*,-10%,2,-25%
Cc1ccc(C(=O)N2CCCn3cc(-c4cccc(C#N)c4)nc32)cn1,28µM*,-9%,14,31%
O=C(c1ccc2oc(-c3ccc(C(F)(F)F)cc3)nc2c1)N1CCOCC1,i,4%,1,47%
Cc1ccccc1C(=O)N1CCCN(c2nnc3ccc(Cl)cn23)CC1,25µM*,-5%,40,2%
CC(C)(C)c1ccc(-c2nc(C3CC(=O)N(c4ccc(F)cc4)C3)no2)cc1 (stereo unspecified),i,3%,-14,37%
O=C(Cc1ccc(F)cc1)N1CCCN(CCc2ccccc2)c2ccccc21,/,-3%,27,-16%
CCc1cccc(C)c1NC(=O)c1nc2ccccc2nc1N(CC)CC,i,/,/,/
Cc1ccc(C(=O)Nc2cccc(-c3ccc(N4CCN(C)CC4)nn3)c2)cc1C,i,-10%,16,14%
O=C(NCCCN1CCCCC1)c1cccnc1N1CC2CC(C1)[C@H]1CCCC(=O)N1C2 (stereo partly specified),28µM*,-1%,6,-26%
COc1cccc(C(=O)N2CCCC3(C2)Nc2cccnc2NC3=NCc2ccccc2)c1 (stereo unspecified),28µM*,-5%,-3,10%
O=[S+]([O-])(c1cccs1)N1CCN(c2nc3ncccc3o2)CC1,i,19%,-6,5%
Cc1cn2nc(C(=O)Nc3ccc(C)c(F)c3)cc2c(N(C)Cc2ccccc2)n1,i,5%,-4,14%
O=C(c1cc(F)cc(Cl)c1)N1CCc2nc(-c3cccc(F)c3)[nH]c2C1,i,?,8,-6%
Cc1noc(C)c1-c1cc(-c2cccnc2)cn2cncc12,35µM*,11%[87.6 µM],-21,2%[87.6 µM]
COc1ccc(CCNC(=S)Nc2ccc(F)cc2)cc1,i,/,/,/
COc1ccc(-c2ccnc(N[C@H]3CO[C@H]4[C@@H]3OC[C@@H]4NC(=O)CC3(CC(=O)O)CCCC3)n2)cc1,28µM*,1%,-15,-4%
CCOc1ccc(N(C(=O)c2ccco2)S(=O)(=O)c2ccc3c(c2)oc(=O)n3C)cc1,i,/,/,/
